# Sampled rows, rich in hits. Any-hit rate of the full collection: about 2.1%.
# FUS suppressor: suppressors of FUS proteinopathy in yeast. S. cerevisiae FUS-expressing, growth rescue, OD600, 24 h. Potency, µM (series often up to 76.6 µM), hits mostly activators. 0.24% of 390,000 active. AID 1347120; also: nearly all actives have a fitted effect of over 55% in size
#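 Toxicity suppression screen in FUS-yeast. Cells induced with 2% galactose, starting OD 0.005, treated 24hr at 30C with compounds at multiple final concentrations; growth by OD600.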
# aSyn rescue: alpha-synuclein toxicity inhibition in yeast. Yeast expressing alpha-synuclein, growth rescue, BacTiter-Glo, 24 h. Potency, µM (series often up to 46.1 µM), actives largely listed as activators. 0.14% of 370,000 active; also: nearly all actives have a fitted effect of over 65% in size
#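 Galactose-induced alpha-syn yeast (OD600=0.02, raffinose-pregrown) + pinned cpd, 24 hr, 30 deg C; growth by BacTiter-Glo luminescence. Growth restoration scores as activation.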
# Abeta rescue: A-beta toxicity reversal in yeast; yeast expressing A-beta42, growth rescue, OD600, 48 h; response scale: 0% DMSO, 100% iron-clioquinol control; Potency, µM (doses to about 46.1 µM), most hits filed as activators; 0.063% of 410,000 active; AID 1347071; also: nearly all actives have a fitted effect of over 55% in size
#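 Yeast A-beta toxicity model in growth medium with pinned compounds, 48 h at 30 C; growth read as absorbance at 600 nm. Normalized to FeCl3/clioquinol equimolar mix (positive) and DMSO (negative).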
# TDP43 rescue: rescues yeast growth from TDP-43 toxicity; TDP-43 expressing yeast growth rescue, BacTiter-Glo, 24 h; Potency, µM (top dose mostly 46.1 µM), most hits filed as activators; 1.8% of 410,000 active; AID 652104; also: nearly all actives have a fitted effect of over 50% in size
#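 Cell-based yeast growth screen: TDP-43 expression induced in galactose, inoculum OD600=0.02 after raffinose pregrowth to mid-log. Read-out BacTiter-Glo luminescence at 24 hr, 30 deg C; inhibition of toxicity seen as signal increase.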
# Hits are given with their value; i = inactive; ? = inconclusive; nt = not tested or not shown; [ ] = remark or other dose. Calls follow the shape of the dose curve; as a rule, active = well fitted curve in the direction sought with a large enough effect; inconclusive = small, poorly fitted or top-dose-only effect, or another doubt; inactive = no such curve, though single readings can be large; an effect the other way counts as inactive or inconclusive.
SMILES,FUS suppressor,aSyn rescue,Abeta rescue,TDP43 rescue
CN(C)c1ccc(C=Nc2ccccc2C(N)=O)cc1,i,i,i,11.2µM
Cc1ccc(Cl)c2sc(N3CCN(C(=O)C4CC4)CC3)nc12,?,nt,i,14µM
Cc1ccccc1NC(=O)c1c(Cl)nc(C)c(Cl)c1C,i,i,i,i
COc1cc(/C=C/c2ccc(O)cc2)cc(OC)c1,i,i,i,28.2µM
O=C(c1ccccc1)c1ccc(C(=O)N2CCN(c3ccccc3Cl)CC2)cc1,?,i,i,11.2µM
COc1ccc(CNCc2ccccc2)cc1COc1ccc(NC(C)=O)cc1,nt,i,nt,nt
CCCn1c(NC(=O)c2ccc(F)cc2)nc2ccccc21,i,i,i,i
C[C@@H]1CCN(C2CC2)S(=O)(=O)c2ccc(N3CCC[C@H]3CO)cc2O1,i,nt,nt,nt
COc1ccc(Cl)cc1NC(=O)COC(=O)C1CCCCC1,i,i[1.84 µM],?,13µM
CC1(C)CCC(=NNC(N)=S)CC1,nt,i,i,i
O=C(/C(=N/N=C/c1ccc(O)c(O)c1O)c1ccccc1)c1ccccc1,nt,15.8µM,i,i
COc1ccc(-c2c3c(=O)n(C)c(=O)n(C)c3c3c(-c4cccc(C)c4)nc4ccccc4n23)cc1,i,nt,i,16µM
CC(=O)c1cc(-c2cc(C(=O)O)cc([N+](=O)[O-])c2)c(=O)n2c1CCC2,i,nt,nt,nt
Cc1cnc(/C=C/c2ccc(N(C)C)cc2)cn1,nt,i,nt,nt
Cc1ccc(CNC(=O)c2ccc(N3CCC4(CC3)CC(c3ccccc3)=NO4)c(NC(=O)c3ccco3)c2)cc1,18µM,i,i,i
Cc1ccc(C(=O)/C=C/C(=O)O)cc1,i,3.2µM,i,i
CC(C)(C)C(=O)NC(=S)Nc1cc(C(F)(F)F)ccc1N1CCOCC1,i,i,i,i
O=C(CNC(=O)C(c1ccccc1)c1ccccc1)OCC(=O)c1cccc2ccccc12,nt,i,nt,nt
O=C(NCC1CCCO1)c1cccc2c1C(=O)c1ccc(N3CCC(Cc4ccccc4)CC3)cc1S2(=O)=O (stereo not drawn),10µM,i,i,i
O=C(CNS(=O)(=O)c1cccc(Cl)c1)OCc1csc(-c2ccccc2)n1,nt,?,i,i
CN(C)c1ccc(/C=C2\NC(=O)NC2=O)cc1,nt,i,nt,nt
CCc1sc(C(=O)Nc2ccc(NC(C)=O)cc2)cc1C,i,i,i,i
CN1CCc2c(sc3nc(SCC(=O)N4CCCCC4)n(-c4ccccc4)c(=O)c23)C1,i,5.6µM,i,i
CCCc1nnc(NC(=O)c2nc(S(=O)(=O)Cc3ccc(C)cc3)ncc2Cl)s1,i,i,i,11.2µM
C[C@H](CO)N1C[C@H](C)[C@H](CN(C)S(=O)(=O)c2cccs2)Oc2ccc(NC(=O)Nc3ccc4c(c3)OCO4)cc2CC1=O,25µM,i,i,i
SMILES,FUS suppressor,aSyn rescue,Abeta rescue,TDP43 rescue
CC(=O)NC(c1ccc(N(C)C)cc1)c1cc(Cl)c2cccnc2c1O (stereo not drawn),i,i,i,28µM
N#CCC[C@@H]1CC[C@]2(CCCN(C(=O)c3cccnc3)C2)O1,i,nt,nt,nt
O=C(CC1CC2CCC1C2)N1CCN(S(=O)(=O)c2ccccc2C(F)(F)F)CC1 (stereo not drawn),?,i[1.84 µM],i,22µM
Clc1cc(Sc2ccc(Br)cc2)nnc1-c1ccccc1,i,i,i,5µM
COc1ccc([N+](=O)[O-])cc1NC(=O)CCS(=O)(=O)c1ccc(Br)cc1,i,i,i,i
CSc1cc(-c2ccncc2)nc(-c2ccc(Cl)cc2)c1,i,i,i,11µM
CCCn1c(NC(=O)c2ccccc2Br)nc2ccccc21,i,i,i,16µM
CCC[C@H]1[C@@H](N(C)Cc2ccccc2)CC[C@@]23CCCN2C(=O)CCC[C@@H]13,i,nt,nt,nt
CCNC(=S)N1CCc2ccccc2C1,i,i,i,i[9.22 µM]
Cc1cccc(C)c1NC(=O)C1CCN(c2ncccn2)CC1,i,nt,nt,nt
CC(=O)C[n+]1cccc(Br)c1,nt,i,nt,nt
CCN(CC)C(=O)CC[C@@H]1CC[C@]2(CCCN(Cc3nccs3)C2)O1,i,nt,nt,nt
CCCS(=O)(=O)c1ncc(Cl)c(C(=O)N(Cc2ccccc2)Cc2ccco2)n1,i,i,i,15.8µM
Cn1c2ccccc2c(=O)c2ccc(C#Cc3ccc(N)cc3)cc21,?,i,i,11µM
OC1(Cc2ccccc2)CCN(c2ncnc3sccc23)CC1,i,nt,nt,nt
COc1ccc(OC)c(NC(=O)c2ccc(NC(C)=O)cc2)c1,i,i,i,i
Cc1ccc(Cn2c(CNC(=O)c3ccccc3Br)nc3cccnc32)cc1,i,nt,i,11µM
Cc1cc(NC(=O)c2ccc(NS(=O)(=O)c3ccc(F)cc3)cc2)no1,i,nt,nt,nt
COc1ccc(CC(=O)NO)cc1OC,nt,i,nt,nt
Cc1cc(C)c2ccc(/C=N/O)nc2c1O,i,12.6µM,?,i
CCc1ccccc1N(C)C(=O)c1cn(CC(C)C)c(=O)c2cc(OC)c(OC)cc12,i,nt,i,i
Cc1cc(C(F)(F)F)n(-c2nc(C(=O)Nc3cccnc3)cs2)n1,i,i,i,22µM
c1ccc(-c2nnc3n2N=C(c2ccc4ccccc4c2)CS3)cc1,i,nt,nt,nt
O=[N+]([O-])c1cccc(NC(=S)N2CCCC2)c1,i,i,i,i
Cc1ccc(Sc2c(O)c3ccccc3n(C)c2=O)cc1,i,i,?,3.2µM
SMILES,FUS suppressor,aSyn rescue,Abeta rescue,TDP43 rescue
COc1ccc(NC2=C(Cl)C(=O)N(c3ccccc3)C2=O)c(OC)c1,i,i,i,i
CN(C1CCCCC1)S(=O)(=O)c1ccc(SCC(=O)C(C)(C)C)nc1,i,?,i,20µM
Cc1ccc(N2C(=O)CCSC23C(=O)N(Cc2ccc(F)cc2)c2ccccc23)cc1 (stereo not drawn),i,nt,i,i
COc1ccc(C(=O)c2cnc3ccccc3c2-c2ccccc2)cc1,i,i,i,35.5µM
COc1ccccc1CNS(=O)(=O)c1ccc2c(c1)NC(=O)C(C)C(=O)N2 (stereo not drawn),i,nt,i,i
C#CCOCCOCCOCCNc1nc(N2CCN(C(=O)CCCCCCCCCCNC(=O)[C@H]([C@@H](C)CC)n3cc(CCCCN=C(N)N)nn3)CC2)nc(N2CCN(C(=O)CCCCCCCCCCNC(=O)[C@H](CCCCN)n3cc(C)nn3)CC2)n1,11.2µM,i,i,i
